Laboratory results as given in paper PMC5540273 (PLoS ONE, 2017).

Columns and labels:
Conditions in all cases: concentration: 1 μM, replicates: in singlicate; n = 1
[1] = system: AAK1
[2] = system: ABL1-nonphosphorylated
[3] = system: ABL1-phosphorylated
[4] = system: ABL2
[5] = system: ACVR1B
[6] = system: ACVR1
[7] = system: ACVR2A
[8] = system: ACVR2B
[9] = system: ACVRL1
[10] = system: T1, ADCK3
T1 construct: gene CABC1

[11] = system: ADCK4
[12] = system: AKT1
[13] = system: AKT2
[14] = system: AKT3
[15] = system: ALK
[16] = system: T2, AMPK-alpha1
T2 construct: gene PRKAA1

[17] = system: T3, AMPK-alpha2
T3 construct: gene PRKAA2

[18] = system: ANKK1
[19] = system: T4, ARK5
T4 construct: gene NUAK1

[20] = system: T5, ASK1
T5 construct: gene MAP3K5
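Further: KINOMEscan kinase panel screen.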

| Compound | %Inh [1] | %Inh [2] | %Inh [3] | %Inh [4] | %Inh [5] | %Inh [6] | %Inh [7] | %Inh [8] | %Inh [9] | %Inh [10] | %Inh [11] | %Inh [12] | %Inh [13] | %Inh [14] | %Inh [15] | %Inh [16] | %Inh [17] | %Inh [18] | %Inh [19] | %Inh [20] |
| --- | --- | --- | --- | --- | --- | --- | --- | --- | --- | --- | --- | --- | --- | --- | --- | --- | --- | --- | --- | --- |
| Cc1ccc(F)c(C(=O)Nc2cccc(-c3nn4ccccc4c3-c3ccnc(Nc4cccc(F)c4)n3)c2)c1F [GSK361061] | 16% | 26% | 0% | 62% | 60% | 23% | 7% | 43% | 38% | 0% | 37% | 0% | 7% | 0% | 7% | 8% | 17% | 33% | 20% | 2% |
| FC(F)(F)c1ccc(/C=C/c2cncnc2Nc2ccc3[nH]c(Cc4ccccc4)nc3c2)cc1 [GW709199] | 15% | 35% | 19% | 4% | 0% | 0% | 24% | 37% | 0% | 18% | 0% | 0% | 0% | 0% | 23% | 0% | 3% | 0% | 6% | 0% |
| COc1ccc(Nc2nccc(NCCNC(=O)c3cc4ccccc4s3)n2)cc1 [GSK1379896] | 7% | 0% | 0% | 9% | 0% | 0% | 0% | 0% | 0% | 10% | 29% | 0% | 0% | 0% | 6% | 0% | 0% | 6% | 3% | 0% |
| COCCOCCOc1cc2ncc3c4ccc(C#N)cc4[nH]c3c2cc1OC | 92.1% | 70% | 53% | 2% | 0% | 0% | 6% | 0% | 0% | 29% | 0% | 5% | 0% | 0% | 0% | 30% | 1% | 63% | 12% | 6% |
| Cc1ccc(C(=O)Nc2ccc(Nc3ccnc4cc(-c5nccs5)ccc34)cc2O)cc1.Cl [GW494702] | 4% | 57% | 12% | 12% | 0% | 18% | 0% | 19% | 0% | 1% | 34% | 12% | 6% | 0% | 0% | 20% | 0% | 21% | 14% | 9% |
| COc1cccc(-c2ccc3c(NC(=O)C4CC4)n[nH]c3n2)c1 [SB-710903] | 12% | 83% | 76% | 24% | 0% | 18% | 0% | 22% | 0% | 3% | 48% | 0% | 0% | 0% | 29% | 0% | 13% | 0% | 0% | 12% |
| CCCCc1nn2ncccc2c1-c1ccnc(Nc2ccc(N3CCN(C)CC3)cc2)n1 [GW684941] | 21% | 95.8% | 98.8% | 96.8% | 67% | 89% | 16% | 35% | 51% | 96.7% | 93.1% | 0% | 0% | 0% | 72% | 5% | 9% | 0% | 62% | 0% |
| COc1cccc(C(=O)Nc2cccc(Oc3ccc4nc(NC(=O)C5CC5)cn4n3)c2)c1 | 27% | 100% | 99.7% | 96.3% | 0% | 0% | 1% | 18% | 8% | 10% | 39% | 19% | 0% | 3% | 0% | 23% | 0% | 0% | 0% | 7% |
| CC(C)c1nc(-c2cccc(NS(=O)(=O)c3c(F)cccc3F)c2F)c(-c2ccnc(Nc3ccc(N4CCOCC4)nc3)n2)s1 [GSK2008607] | 0% | 99.8% | 99.3% | 99.4% | 90.5% | 43% | 0% | 86% | 11% | 100% | 100% | 0% | 0% | 0% | 28% | 97% | 98.8% | 29% | 0% | 0% |
